This is a sample that favours compounds with a hit; in the whole collection about 8.1% have one here.
ELG1 repair inh = ELG1-dependent DNA repair inhibition | HEK293T ELG1-luciferase reporter, luminescence, 16 h; DNA damage induced by 5-fluorouridine | Potency, µM (doses to about 46.1 µM), for the others: top-dose activity change, negative = inhibition, hits mostly inhibitors | 330,000 compounds, 2.3% hits; also: % is scaled to controls: 0 for no effect and ±100 for the full control effect; nearly all actives have a fitted effect of over 55% in size
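Quantitative HTS, concentration-response format. 2,000 cells/well co-treated with 5-fluorouridine and compound, 16 hr in 5% CO2 at 37 °C; ONE-Glo luminescence read after 30 min.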
KB-3-1 tox = kills parental KB-3-1 adenocarcinoma cells | 400,000 compounds, 1.4% hits | KB-3-1 viability, CellTiter-Glo ATP luminescence, 72 h | Potency, µM (titrated, usually from 46.1 µM), most hits filed as cytotoxic; also: % is scaled to controls: 0 for no effect and ±100 for the full control effect; nearly all actives have a fitted effect of over 60% in size
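Parental KB-3-1 viability, qHTS format: 72 h compound exposure, 37 °C; CellTiter-Glo; media-only wells and DMSO plates as controls; concentration-effect fits on corrected data.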
MCF10A rerep = inducers of DNA re-replication in MCF 10A breast cells; AID 624296; 350,000 compounds, 2.9% hits; Potency, µM (series often up to 46.1 µM), inactives show at the highest dose activity, positive = re-replication, usual class: activators; MCF 10A DNA re-replication, Hoechst nuclear intensity, 48 h; also: % of control where 0% means no effect; nearly all actives have a fitted effect of over 50% in size
KB-V1 MDR tox = KB-V1 MDR subline cytotoxicity | KB-V1 MDR cells viability, CellTiter-Glo, 72 h | Potency, µM (top dose mostly 46.1 µM), most hits filed as cytotoxic | 400,000 compounds, 3.4% hits; also: % is scaled to controls: 0 for no effect and ±100 for the full control effect; nearly all actives have a fitted effect of over 60% in size
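Readout: CellTiter-Glo luminescence, 10 min after addition. Cells: KB-V1 MDR subline, 72 h at 37 degrees C with compound. Analysis: corrected, normalized data fitted to concentration-effect curves.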
SW480 rerep = DNA re-replication induction in SW480 cells. AID 624297. SW480 DNA re-replication, Hoechst DNA content imaging, 48 h. Potency, µM (highest dose often 46.1 µM), inactives show at the top dose re-replication activation, usual class: activators. 340,000 compounds, 1.8% hits; also: % of control where 0% means no effect; nearly all actives have a fitted effect of over 55% in size
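Image-based read-out: total Hoechst fluorescence of nuclei (405 nm excitation, 500-530 nm emission), with hits raising the fraction of high-intensity nuclei. SW480 colon cells incubated 48 hr with compounds at 37 C.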
* marks the source's active call; other numbers are inactive results. Calls follow the shape of the dose curve; as a rule, active = well fitted curve in the direction sought with a large enough effect; inconclusive = small, poorly fitted or top-dose-only effect, or another doubt; inactive = no such curve, though single readings can be large; an effect the other way counts as inactive or inconclusive. Potency is read from the fitted curve at half-maximal effect.

`CN1CCN(CCCNC(=O)CCCOc2cc(=O)n(C)c3ccccc23)CC1` gave ELG1 repair inh inconclusive, KB-3-1 tox inactive, MCF10A rerep 2%, KB-V1 MDR tox inactive and SW480 rerep -11%.
Screening O=C1C(N2CCOCC2)=Cc2cccc3cccc1c23 returned KB-3-1 tox inactive and KB-V1 MDR tox 16µM*.
`COc1ccc(C(=O)/C=C/C(=O)N(CC(=O)NC2CCCCC2)Cc2ccccc2OC)c(O)c1` gave ELG1 repair inh inconclusive, KB-3-1 tox inconclusive, MCF10A rerep inconclusive, KB-V1 MDR tox 15µM* and SW480 rerep 3.3µM*.
For Cn1nnnc1SCC1=C(C(=O)O)N2C(=O)C(NC(=O)Cn3nc(C(F)F)cc3C3CC3)C2SC1 (stereo not given) the results were ELG1 repair inh 0%, KB-3-1 tox inactive, MCF10A rerep 0.58µM*, KB-V1 MDR tox inconclusive and SW480 rerep 2%.
CCn1c(C)cc(/C=C2\SC(=O)N(CC(=O)Nc3ccc(C)c(C)c3)C2=O)c1C was read as ELG1 repair inh 5%, KB-3-1 tox inactive, MCF10A rerep inconclusive, KB-V1 MDR tox inactive and SW480 rerep 0%.
CCCCN(C(=O)c1ccc(C)o1)c1c(N)n(CC(C)C)c(=O)[nH]c1=O was read as ELG1 repair inh 21%, KB-3-1 tox inactive, MCF10A rerep -7%, KB-V1 MDR tox inactive and SW480 rerep 8%.
For Cc1ccc(CNc2nc3cc(-c4ccccc4)sc3c(=O)n2C)c(C)c1 the results were KB-3-1 tox inactive and KB-V1 MDR tox inconclusive.
`CC(C)(C)C(=O)/C(=C/c1ccc(Cl)cc1)n1cncn1` gave ELG1 repair inh inconclusive, KB-3-1 tox inconclusive, MCF10A rerep 6.5µM*, KB-V1 MDR tox inconclusive and SW480 rerep inconclusive.
`COc1cc(C(=O)COC(=O)c2cc([N+](=O)[O-])ccc2N2CCOCC2)ccc1OC(F)F` gave ELG1 repair inh inconclusive, KB-3-1 tox 21µM*, MCF10A rerep 10%, KB-V1 MDR tox inconclusive and SW480 rerep -2%.
`CCCCN(CCCC)S(=O)(=O)c1ccc(C(=O)Nc2nnc(COC)o2)cc1` gave ELG1 repair inh -19%, KB-3-1 tox inconclusive, MCF10A rerep inconclusive, KB-V1 MDR tox inconclusive and SW480 rerep inconclusive.
`CCc1nc(SCC(=O)N2CCN(C(=O)c3ccco3)CC2)c2c3c(sc2n1)CCCC3` gave ELG1 repair inh inconclusive, KB-3-1 tox inactive, MCF10A rerep inconclusive, KB-V1 MDR tox inconclusive and SW480 rerep 3%.
Screening CCOC(CNC(=O)c1cccn2c(=O)c3cc(Cl)ccc3nc12)OCC returned ELG1 repair inh 23µM*, KB-3-1 tox inconclusive, MCF10A rerep 24%, KB-V1 MDR tox inactive and SW480 rerep 11%.
`CCOC(=O)c1sc(NC(=O)CCCn2nc([N+](=O)[O-])cc2C)c(C(=O)OCC)c1C` gave ELG1 repair inh inconclusive, KB-3-1 tox inactive, MCF10A rerep 4%, KB-V1 MDR tox inconclusive and SW480 rerep 7%.
`CCCCCCCCCCOC(=O)C[N+](C)(C)C/C=C(/C)Cl` gave ELG1 repair inh -9%, KB-3-1 tox inactive, MCF10A rerep 23µM*, KB-V1 MDR tox inactive and SW480 rerep 5%.
Screening Cc1nn2c(N3CCN(CCO)CC3)c3c(nc2c1-c1ccccc1)CCCC3 returned ELG1 repair inh inconclusive, KB-3-1 tox inactive, MCF10A rerep 12%, KB-V1 MDR tox inactive and SW480 rerep inconclusive.
Screening O=C(Nc1cccc(S(=O)(=O)N2CCOCC2)c1)c1ccc(Cl)c([N+](=O)[O-])c1 returned ELG1 repair inh 6%, KB-3-1 tox inactive, MCF10A rerep 9.2µM*, KB-V1 MDR tox inactive and SW480 rerep 16µM*.
`NC(=O)C1(N2CCCCC2)CCN(Cc2ccccc2Cl)CC1` gave ELG1 repair inh -6%, KB-3-1 tox inactive, MCF10A rerep 16µM*, KB-V1 MDR tox inconclusive and SW480 rerep 12µM*.
`Cc1ccc(S(=O)(=O)NC2c3cccc4cccc(c34)C2Sc2nc(C)cc(C)n2)cc1` (stereo not given) gave ELG1 repair inh -22%, KB-3-1 tox inactive, MCF10A rerep inconclusive, KB-V1 MDR tox 5.2µM* and SW480 rerep -59%.
For COc1ccc(S(=O)(=O)NCC2CCCN(Cc3cccnc3)C2)cc1 (stereo not given) the results were ELG1 repair inh -3%, KB-3-1 tox inactive, MCF10A rerep 1µM*, KB-V1 MDR tox inactive and SW480 rerep -15%.
COc1ccc(-c2ccc(CCC(=O)O)n2-c2ccccc2OC)cc1 was read as ELG1 repair inh -2%, KB-3-1 tox inconclusive, MCF10A rerep 15µM*, KB-V1 MDR tox inconclusive and SW480 rerep 18µM*.
Screening CCOC(=O)[C@H]1[C@H]2COc3ccc(Br)cc3[C@@H]2N2C(=O)c3ccc(Cl)cc3NC(=O)[C@@]12C returned ELG1 repair inh 0%, KB-3-1 tox inconclusive, MCF10A rerep 17%, KB-V1 MDR tox inconclusive and SW480 rerep -13%.
Cc1cccc(OCC(=O)Nc2ccccc2C(=O)OCc2cc(=O)n3ccsc3n2)c1 was read as KB-3-1 tox inactive and KB-V1 MDR tox inactive.
For Cc1ccc2nc(C3CCCCC3)c(Cc3ccsc3)n2c1 the results were KB-3-1 tox inconclusive and KB-V1 MDR tox 16µM*.
Screening Cc1cc(C)nc(SC2=CS(=O)(=O)c3ccccc32)n1 returned ELG1 repair inh inconclusive, KB-3-1 tox 18µM*, MCF10A rerep 16µM*, KB-V1 MDR tox inconclusive and SW480 rerep 21µM*.
Screening CC(=O)Nc1ccc(S(=O)(=O)NCCc2ccc(F)cc2)cc1 returned ELG1 repair inh 0%, KB-3-1 tox inactive, MCF10A rerep 20%, KB-V1 MDR tox 23µM* and SW480 rerep -5%.
Screening C[C@@H]1ON(C)[C@H]2C[C@H]3c4[nH]c5ccc(-c6ccc7c(c6)OCO7)cc5c4CCN3C(=O)[C@@H]12 returned KB-3-1 tox inactive and KB-V1 MDR tox inactive.
For O=C(CN1C(=O)C2(SCC(=O)N2c2cccc(Cl)c2)c2ccccc21)NCc1ccccc1 (stereo not given) the results were KB-3-1 tox inactive and KB-V1 MDR tox inconclusive.
Cc1cccnc1C1=NOC(Cc2ccccc2)C(=O)N1C (stereo not given) was read as KB-3-1 tox inactive and KB-V1 MDR tox inactive.
`Cc1ccc(CS(=O)(=O)c2ccc(C(=O)N3CCCCC3)cc2[N+](=O)[O-])cc1` gave ELG1 repair inh -23%, KB-3-1 tox inactive, MCF10A rerep 11%, KB-V1 MDR tox inactive and SW480 rerep -5%.
For CCOc1cccc(C2C=C(c3ccc4c(c3)OCO4)NC(c3ccccc3F)N2)c1O (stereo not given) the results were KB-3-1 tox inactive and KB-V1 MDR tox inactive.
`CCn1c(SCC(=O)N2CCCc3ccccc32)nc2ccccc2c1=O` gave ELG1 repair inh inconclusive, KB-3-1 tox inactive, MCF10A rerep 23µM*, KB-V1 MDR tox 10µM* and SW480 rerep 2%.

Screening results from PubChem.
